Whole data set: some 81,000 sequences, median “one-hybrid fitness for binding NBS DNA” near -0.1, cut for the highest 2% near 0.36. The sample holds the highest values, similar sequences and a random draw of the others, so the mix is not that of the screen.
B1: Caulobacter ParB omega fusion; a variant is named by its letters at X, in order, B8GW30 (parent)
chain: MESVVVGEPGMSEGRRGLGRGLSALLGEVDAAPAQAPGEQLGGSREAPIEILQRNPDQPRRTFREEDLEDLSNSIREKGVLQPILVRPSPDTAGEYQIVAGERAWRAAQRAGLKTVPIMVRELDDLAVLEIGIIENVQRADLNVLEEALSYKVLMEKFERTQENIAQTIGKSXSHVANXMRLLXLPDEVQSYLVSGELTAXHARAIAAAADPVALAKQIIEGGLSVRETEALARKAPNLSAGKSKGGRPPRVKDTDTQALESDLSSVLGLDVSIDHRGSTGTLTITYATLEQLDDLCNRLTRGI

Variants of: B1
Assay: one-hybrid fitness for binding NBS DNA (the Noc-binding site; scaled: cognate 1, non-cognate 0); higher = stronger binding
Conditions: with NBS DNA site
Summary of the method: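 Fitness is the rescaled log change in variant-to-wild-type read ratio, measured by Illumina sequencing of plasmids before and after bacterial one-hybrid selection. The scale puts cognate at 1 and non-cognate at 0. Selection of Caulobacter ParB libraries, four specificity codons randomised, took place in E. coli USO with a HIS3 reporter, site 19 bp from the promoter, over 48 hours at 37°C on M9-minus-histidine with 0.1 mM IPTG and 5 mM 3-AT.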

Variant | one-hybrid fitness for binding NBS DNA
QRIQ | ≤ 0.2
QSYQ | ≤ 0.2
QTYQ | ≤ 0.2
QPRQ | ≤ 0.2
AGTH | ≤ 0.2
MNRA | ≤ 0.2
FAPL | ≤ 0.2
KVYR | ≤ 0.2
IVTS | ≤ 0.2
MDCS | ≤ 0.2
CHRG | ≤ 0.2
PCMS | ≤ 0.2
KLNI | ≤ 0.2
PANI | ≤ 0.2
HTQS | ≤ 0.2
DLLT | ≤ 0.2
QKSQ | ≤ 0.2
QMRQ | 0.437
QMSQ | 0.242
QMLQ | ≤ 0.2
QKNQ | 0.245
QKRQ | 0.415
WNMG | ≤ 0.2
PCVV | ≤ 0.2
QGRA | ≤ 0.2
TPPQ | ≤ 0.2

Variant | one-hybrid fitness for binding NBS DNA
QTAG | ≤ 0.2
QTFM | ≤ 0.2
QTAT | 0.595
QTFT | 0.515
QTFC | ≤ 0.2
QTAF | ≤ 0.2
MPRS | ≤ 0.2
QVPV | ≤ 0.2
YMPV | ≤ 0.2
QCQA | 0.372
QRQA | 0.611
QAQA | 0.252
QSQA | 0.248
QPQA | ≤ 0.2
QHQA | 0.315
RSSR | 0.437
RSSN | ≤ 0.2
RSSH | ≤ 0.2
RFSR | 0.248
RCSR | 0.527
RPSR | ≤ 0.2
CVPS | ≤ 0.2
VSVV | ≤ 0.2
PVFF | ≤ 0.2
GQRG | ≤ 0.2
KCKA | ≤ 0.2

Variant | one-hybrid fitness for binding NBS DNA
KRDA | ≤ 0.2
KRRA | 0.524
KRNA | 0.384
KRFA | 0.277
KRYA | 0.313
KRVA | ≤ 0.2
KCNA | ≤ 0.2
KRKA | 0.552
QDQP | ≤ 0.2
VKIM | ≤ 0.2
TAPS | ≤ 0.2
DPGG | ≤ 0.2
TPCF | ≤ 0.2
YQMR | ≤ 0.2
QPRH | ≤ 0.2
QSRH | 0.535
QCRH | 0.693
QSRP | 0.242
QSYH | ≤ 0.2
QCYH | 0.257
HHWC | ≤ 0.2
RFRR | 0.486
RDRR | ≤ 0.2
RFDR | ≤ 0.2
RCYR | 0.518
RFYR | ≤ 0.2

Variant | one-hybrid fitness for binding NBS DNA
RPRR | ≤ 0.2
RCRR | 0.77
RSYR | 0.381
RSIR | 0.207
RCDR | 0.255
RSPR | ≤ 0.2
RPYR | ≤ 0.2
RPCV | ≤ 0.2
MHMS | ≤ 0.2
FEYF | ≤ 0.2
SDMT | ≤ 0.2
MIYS | ≤ 0.2
TKTV | ≤ 0.2
PMHR | ≤ 0.2
LLCI | ≤ 0.2
RSRR | 0.664
RSRP | ≤ 0.2
QQPL | ≤ 0.2
PLCI | ≤ 0.2
GLAR | ≤ 0.2
HQST | ≤ 0.2
TWRR | ≤ 0.2
QYYR | 0.466
QYGC | ≤ 0.2
QYLS | 0.256
QYNT | 0.488

Variant | one-hybrid fitness for binding NBS DNA
QYLR | 0.436
QYIR | 0.346
QYPR | 0.27
QYGT | 0.421
QYGK | ≤ 0.2
QYLP | ≤ 0.2
QYDT | 0.272
QYNP | ≤ 0.2
NGTR | ≤ 0.2
DDKT | ≤ 0.2
MCAC | ≤ 0.2
HSLM | ≤ 0.2
FAHM | ≤ 0.2
KQAV | ≤ 0.2
DLQG | ≤ 0.2
QYHN | ≤ 0.2
QYER | 0.31
QYHS | 0.417
QYRR | 0.979
QYCS | 0.301
QYHP | ≤ 0.2
QYGM | ≤ 0.2
QYGG | ≤ 0.2
QYCR | 0.462
QYRF | 0.248
QYGR | 0.553

Variant | one-hybrid fitness for binding NBS DNA
QYCN | ≤ 0.2
WNEY | ≤ 0.2
VWCR | ≤ 0.2
ATSP | ≤ 0.2
GRTC | ≤ 0.2
VDLS | ≤ 0.2
QYSD | ≤ 0.2
QYDR | 0.305
QYGS | 0.377
QYNN | ≤ 0.2
QYSN | ≤ 0.2
QYGD | ≤ 0.2
QYNS | 0.437
QYNR | 0.599
QYNH | 0.246
QYDS | 0.203
QYGN | ≤ 0.2
QYSR | 0.499
KTNH | ≤ 0.2
HNTA | ≤ 0.2
HIMR | ≤ 0.2
YTFW | ≤ 0.2
SKSC | ≤ 0.2
